IMPase Li cell – qHTS Assay for Identifying the Cell-Membrane Permeable IMPase Inhibitors: Potentiation with Lithium; Potency, µM (titrated, usually from 59.4 µM), inactives show at the highest dose activity, negative = IMPase inhibition, actives largely listed as inhibitors; AID 1457, 2008; CHO-M1 cells, IP1 TR-FRET (IP-One), carbachol + lithium; 0.35% of 210,000 active;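 note: IP1 builds up when IMPase is blocked and the TR-FRET signal falls; potency is the fitted concentration of half-maximal effect; plate controls were basal vehicle for no effect and high inhibitor control for full effect; nearly all actives have a fitted effect of over 50% in size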
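IP1 accumulation measured by competitive TR-FRET in lysed CHO-M1 cells after 30 min compound exposure at 37C, with a small lithium addition to potentiate weak responses. Hill-equation AC50 from ratio and donor-channel data.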
IMPase cell inh – qHTS Assay for Identifying the Cell-Membrane Permeable IMPase Inhibitors. CHO-M1 cells, IP1 accumulation, HTRF TR-FRET ratio. Inositol monophosphatase 1 (Rattus norvegicus), P97697. 120,000 tested, under 10 active. inhibition (IP1 accumulation), % at 46.1 µM; active = well fitted curve in the direction sought with a large enough effect in the signal ratio, not every such curve was filed as active; inconclusive = small, poorly fitted or top-dose-only effect, or a change in a side signal; inactive = no such curve, though single readings can be large or run the other way; the % refers to the signal ratio;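 note: cells stimulated with carbachol in lithium chloride buffer; plate controls were DMSO basal wells for no effect and reference inhibitor wells for full effect; higher means more IMPase inhibition seen as more IP1 and lower FRET ratio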
Target sequence (P97697 whole entry, looked up): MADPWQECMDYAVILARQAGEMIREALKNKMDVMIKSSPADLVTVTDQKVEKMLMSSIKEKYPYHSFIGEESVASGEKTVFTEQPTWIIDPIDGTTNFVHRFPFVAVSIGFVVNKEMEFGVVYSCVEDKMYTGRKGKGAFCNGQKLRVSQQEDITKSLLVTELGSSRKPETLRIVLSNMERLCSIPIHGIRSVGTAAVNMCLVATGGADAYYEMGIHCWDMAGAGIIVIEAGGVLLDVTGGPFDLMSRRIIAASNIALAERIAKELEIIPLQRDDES
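Carbachol-driven Gq signalling in CHO-M1 cells (2000/well) generates IP1. Compounds that block IMPase raise IP1 and so reduce the FRET signal from Eu-anti-IP1 and d2-IP1 after a 10 min room-temperature lysis.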
HTT aggregate – qHTS Multiplex Assay to Identify Dual Action Probes in a Cell Model of Huntington: Aggregate Formation (GFP); PC12 HttQ103-GFP aggregates, Acumen cytometry, 40 h; Potency, µM (top dose mostly 46.1 µM), for the others: at the top dose activity change, negative = inhibition, hits mostly inhibitors; 1.1% of 220,000 active; AID 1688, 2009; note: potency is the fitted concentration of half-maximal effect; % is set by controls: 0 for no effect and ±100 for the full control effect; nearly all actives have a fitted effect of over 60% in size
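Read-out: GFP aggregate count by laser scanning cytometer (488 nm excitation, 500-530 nm emission, 1–25 µm objects >6 SD above background). Cells: PC12, inducible HTTex1-Q103-GFP, 100 nM tebufenozide; compounds titrated.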
HTT cytoprotect – qHTS Multiplex Assay to Identify Dual Action Probes in a Cell Model of Huntington: Cytoprotection (ATP). AID 1471, 2008. 0.14% of 230,000 active. PC12 HTT-Q103 induced, cytoprotection, ATP luminescence, 40 h. Potency, µM (doses to about 56.4 µM), for inactives: cytoprotection (ATP increase), usual class: activators; note: potency is the fitted concentration of half-maximal effect; % of control where 0% means no effect; nearly all actives have a fitted effect of over 45% in size
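Compounds were screened for protection of PC12 cells against cell death after tebufenozide induction (100 nM final) of mutant Huntingtin exon 1 (Q103) fused to GFP.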
ALDH1A1 block – qHTS Assay for Inhibitors of Aldehyde Dehydrogenase 1 (ALDH1A1) | Aldehyde dehydrogenase 1A1 (Homo sapiens), P00352 | Purified ALDH1A1, NADH fluorescence, propionaldehyde substrate | Potency, µM (top dose mostly 75.3 µM), for the others: at the highest dose activity, negative = inhibition, usual class: inhibitors | 7.3% of 220,000 active | AID 1030, 2008; active = well fitted inhibition curve with a large enough effect, not every such curve was filed as active; inconclusive = small, poorly fitted or top-dose-only effect, or another doubt; inactive = no such curve, though single readings can be large or run the other way;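 note: potency is the fitted concentration of half-maximal effect; plate controls were no enzyme wells and a reference inhibitor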
HPGD inh – qHTS Assay for Inhibitors of HPGD (15-Hydroxyprostaglandin Dehydrogenase). purified HPGD, NADH fluorescence kinetic, PGE2 substrate. Potency, µM, for inactives: at the highest dose activity change, negative = inhibition, most hits filed as inhibitors. 4.3% of 150,000 active. AID 894, 2007; active = well fitted inhibition curve with a large enough effect, not every such curve was filed as active; inconclusive = small, poorly fitted or top-dose-only effect, or another doubt; inactive = no such curve, though single readings can be large or run the other way; note: potency is the fitted concentration of half-maximal effect; % is set by controls: 0 for no effect and ±100 for the full control effect
Target sequence (P15428 whole entry, looked up): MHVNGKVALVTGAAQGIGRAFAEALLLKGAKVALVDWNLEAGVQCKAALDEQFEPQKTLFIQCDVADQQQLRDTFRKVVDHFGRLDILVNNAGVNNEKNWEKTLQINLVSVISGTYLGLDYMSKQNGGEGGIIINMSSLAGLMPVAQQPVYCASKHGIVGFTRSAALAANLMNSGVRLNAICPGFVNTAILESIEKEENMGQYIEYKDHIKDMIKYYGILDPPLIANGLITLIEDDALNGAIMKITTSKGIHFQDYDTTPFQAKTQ
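20 nM HPGD preincubated 15 min at room temperature with compound in 50 mM Tris-HCl pH 8, 0.01% Tween 20. Started with 1 mM NAD+ and 30 uM prostaglandin E2; NADH fluorescence (360/450 nm) read 5 times over 30-s intervals, last minus first.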
Numbers without * were called inactive; [ ] = remark or other dose. Only some compounds are listed: those with a hit (about 9.4% of all), similar ones and a draw of the others. Unless noted, calls come from the whole dose curve; as a rule, active = well fitted curve in the direction sought with a large enough effect; inconclusive = small, poorly fitted or top-dose-only effect, or another doubt; inactive = no such curve, though single readings can be large; an effect the other way counts as inactive or inconclusive.

Oc1csc(Cc2nc(-c3ccc(Br)cc3)cs2)n1 was read as IMPase Li cell -13%, HTT aggregate 13%, HTT cytoprotect 7% and ALDH1A1 block 28µM*.
`Cc1cccn2c(CNC3CCCc4ccccc43)c(C(=O)N3CCCCC3)nc12` (stereo not drawn) gave IMPase Li cell 17%, HTT aggregate 0%[9.22 µM], HTT cytoprotect -5%[10 µM] and ALDH1A1 block 20µM*.
Screening COc1ccc(/C=C/C(=O)Nc2cc(S(=O)(=O)N3CCOCC3)ccc2N2CCCC2)cc1OC returned IMPase Li cell 11%, HTT aggregate 7%, HTT cytoprotect 16% and ALDH1A1 block -1%.
`COCCNc1nc(-c2ccccc2OC)nc2ccccc12` gave IMPase Li cell 5%, HTT cytoprotect -48% and ALDH1A1 block inconclusive.
Screening Cc1cc(=O)[nH]c(Nc2cccc(C(F)(F)F)c2)n1 returned IMPase Li cell -6%[38.3 µM], IMPase cell inh 2, HTT aggregate 11µM*, HTT cytoprotect 11%, ALDH1A1 block 5% and HPGD inh -10%.
For COC(=O)N/N=C/c1cn(Cc2ccccc2F)c2ccccc12 the results were HTT aggregate -15%[9.22 µM] and HTT cytoprotect 3%[10 µM].
CCOc1ccc(NCC(=O)Nc2ccc(C)cc2C)cc1 was read as IMPase Li cell 31%[38.3 µM], IMPase cell inh -1, HTT aggregate 4%, HTT cytoprotect 2%, ALDH1A1 block 1.8µM* and HPGD inh -3%.
For O=C1C2C3C=CC(C2C(=O)N1C1CCCCC1)C1C(=O)N(C2CCCCC2)C(=O)C31 (stereo not drawn) the results were IMPase Li cell 10%[38.3 µM], IMPase cell inh -3, HTT aggregate 27%, HTT cytoprotect 4%, ALDH1A1 block 2.8µM* and HPGD inh -1%.
COc1ccc(NC(=O)Nc2sc(NS(=O)(=O)c3ccccc3)nc2C)cc1 was read as IMPase Li cell 23%, HTT aggregate 16%, HTT cytoprotect -16% and ALDH1A1 block 8.9µM*.
For CCNc1ccc(Br)cc(C(=O)/C=C/c2ccc3c(c2)OCO3)c1=O the results were IMPase Li cell -1%[38.3 µM], IMPase cell inh 0, HTT aggregate inconclusive, HTT cytoprotect -29%, ALDH1A1 block 18µM* and HPGD inh inconclusive.
Screening O=C(/C=C(\c1ccc(Cl)cc1)n1cncn1)c1ccc(Cl)cc1 returned IMPase Li cell 17%[38.3 µM], IMPase cell inh 8, HTT aggregate -4%[9.22 µM], HTT cytoprotect 20%, ALDH1A1 block 2.2µM* and HPGD inh -24%.
For CCN1C(=O)[C@H]2[C@H]3[C@H](O)[C@H](O)C/C(=N/O[C@@H](C)c4cn([C@H]5COC[C@H]5O)nn4)[C@@H]3CC[C@@H]2C1=O the results were HTT cytoprotect -46%[10 µM] and ALDH1A1 block 4%[13.5 µM].
For CC(=O)c1cccc(NC(=O)Cn2nc(-c3ccc(Cl)cc3)ccc2=O)c1 the results were IMPase Li cell -5%, HTT aggregate 9%[9.22 µM], HTT cytoprotect 16%[10 µM] and ALDH1A1 block 7.9µM*.
Screening Fc1ccc(NC(=S)NC23CN4CN(CN(C4)C2)C3)cc1 returned IMPase Li cell 2%, HTT aggregate inconclusive, HTT cytoprotect 35%[10 µM], ALDH1A1 block -6% and HPGD inh -6%.
`CCN(CC)c1nc2nonc2nc1N(CC)CC` gave IMPase Li cell 29%[38.3 µM], IMPase cell inh 4, HTT aggregate 0.45µM*, HTT cytoprotect 17%, ALDH1A1 block -5% and HPGD inh -10%.
For CCOC(=O)c1sc(N(Cc2ccccc2)C(=O)COC(=O)c2cnccn2)nc1C the results were IMPase Li cell -3%, HTT aggregate -6%, HTT cytoprotect -48% and ALDH1A1 block -11%.
For CC(C)c1ccc(N(CC(=O)NCc2ccc(F)cc2)C(=O)c2csnn2)cc1 the results were IMPase Li cell 9%, HTT aggregate -1%[9.22 µM], HTT cytoprotect 9%[10 µM] and ALDH1A1 block 5µM*.
`Cc1ccccc1NC(=O)c1c(NC(=O)c2ccncc2)sc2c1CCC(C(C)(C)C)C2` (stereo not drawn) gave IMPase cell inh 8.
O=C(/N=C1\NC(=O)C(F)(C(F)(F)F)S1)NC1CCCCC1 (stereo not drawn) was read as IMPase Li cell -1%[38.3 µM], IMPase cell inh -3, HTT aggregate inconclusive, HTT cytoprotect 2%, ALDH1A1 block 7.1µM* and HPGD inh 7.9µM*.
For CC(N)C(=O)NCC(=O)NC1CSSCC(C(=O)O)NC(=O)C(CO)NC(=O)C(C(C)O)NC(=O)C(Cc2ccccc2)NC(=O)C(C(C)O)NC(=O)C(CCCCN)NC(=O)C(Cc2c[nH]c3ccccc23)NC(=O)C(Cc2ccccc2)NC(=O)C(Cc2ccccc2)NC(=O)C(CC(N)=O)NC(=O)C(CCCCN)NC1=O (stereo not drawn) the results were HTT aggregate 19% and HTT cytoprotect 22%.
For CN1CCc2c(n(CC(O)CN3C(=O)c4ccccc4S3(=O)=O)c3ccccc23)C1=O (stereo not drawn) the results were IMPase Li cell -3%, IMPase cell inh inconclusive, HTT aggregate 8%, HTT cytoprotect -1%[10 µM], ALDH1A1 block 10µM* and HPGD inh -1%.
CC(=O)C(/C=N/c1ncc(C(F)(F)F)cc1Cl)=C(\C)O was read as IMPase Li cell -16%, HTT aggregate 0%, HTT cytoprotect -1% and ALDH1A1 block 2%.
Screening COc1ccc(/C=C/C(=O)c2ccc(Cl)s2)cc1O returned IMPase Li cell 7%[38.3 µM], IMPase cell inh -1, HTT aggregate -10%, HTT cytoprotect -31%, ALDH1A1 block inconclusive and HPGD inh inconclusive.
Screening CSC1=NCCN1C(=O)c1ccc2c(c1)OCO2 returned IMPase cell inh 1, HTT aggregate 7%, HTT cytoprotect -16% and ALDH1A1 block 11µM*.
N#CCCn1c(=O)c(CCc2ccccc2)nc2cnc(Nc3ccccc3)nc21 was read as IMPase Li cell 3%, HTT cytoprotect -3% and ALDH1A1 block inconclusive.
`CC1CCN(C(=O)C(C)Sc2nc(-c3ccccc3)cc(C(F)(F)F)n2)CC1` (stereo not drawn) gave IMPase Li cell 27%[38.3 µM], IMPase cell inh 4, HTT aggregate -32%, HTT cytoprotect -17%, ALDH1A1 block inconclusive and HPGD inh 16µM*.

Bioassay records as filed in PubChem BioAssay.
